Screening data from PubChem BioAssay.
Shown are actives, neighbours in structure and some others; about 3.3% of the full set was active somewhere.
Tau fluor counter: Counterscreen qHTS for Inhibitors of Tau Fibril Formation, Fluorescence Polarization; AID 1463, 2008; tau K18 P301L Alexa594 fluorescence, heparin fibrillization; 0.93% of 280,000 active; Potency, µM (titrated, usually from 57.7 µM), for the others: at the highest dose activity change, negative = decrease; also: nearly all actives have a fitted effect of over 55% in size
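Human tau K18 P301L (15 uM unlabeled, 0.24 uM Alexa 594-labeled) in 100 mM sodium acetate pH 7 with 20 uM heparin, 6 hr at 37 C. ThT 30 uM added, 1 hr ambient; Alexa 594 FP and total fluorescence read at 555/632 nm.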
Luc counter: Counterscreen for Luciferase (Kinase-Glo TM) Inhibition | Luciferin 4-monooxygenase (Photuris pensylvanica), Q27757 | Kinase-Glo luciferase, ATP luminescence, 8 min | Potency, µM (doses to about 38.3 µM), for inactives: at the highest dose activity change, negative = inhibition, actives largely listed as inhibitors | 0.28% of 200,000 active; also: nearly all actives have a fitted effect of over 60% in size
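Compounds were added to a substrate mix at pH 7.2 (50 mM imidazole, 10 uM ATP, within the enzyme's linear range), followed by Kinase-Glo detection reagent; luminescence was measured after 8 minutes at ambient temperature.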
NPSR antagonist: qHTS Assay for Antagonists of the Neuropeptide S Receptor: cAMP Signal Transduction; Q6W5P4; CHO-NPSR cells, cAMP TR-FRET, antagonist mode; Potency, µM (top dose mostly 38.3 µM), for the others: at the highest dose activity change, negative = inhibition, hits mostly inhibitors; 1% of 220,000 active; also: nearly all actives have a fitted effect of over 50% in size
Target sequence (Q6W5P4 whole entry, looked up): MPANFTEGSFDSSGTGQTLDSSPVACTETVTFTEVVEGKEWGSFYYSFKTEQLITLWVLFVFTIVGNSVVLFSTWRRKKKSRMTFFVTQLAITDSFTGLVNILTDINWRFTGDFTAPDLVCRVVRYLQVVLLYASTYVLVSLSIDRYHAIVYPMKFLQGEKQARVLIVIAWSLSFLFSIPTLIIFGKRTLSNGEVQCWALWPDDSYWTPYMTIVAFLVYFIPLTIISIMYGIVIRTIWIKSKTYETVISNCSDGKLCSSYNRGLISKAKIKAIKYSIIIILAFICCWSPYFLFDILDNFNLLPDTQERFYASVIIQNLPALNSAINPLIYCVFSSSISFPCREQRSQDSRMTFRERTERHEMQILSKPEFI
Tau ThT inhib: qHTS for Inhibitors of Tau Fibril Formation, Thioflavin T Binding; Microtubule-associated protein tau (Homo sapiens), P10636; recombinant tau K18 P301L, heparin-induced fibrillization, ThT fluorescence; Potency, µM (series often up to 57.4 µM), for the others: at the highest dose activity, negative = inhibition, actives largely listed as inhibitors; 2.1% of 270,000 active; AID 1460, 2008; also: nearly all actives have a fitted effect of over 55% in size
Target sequence (P10636 561-689 P618L limits assumed): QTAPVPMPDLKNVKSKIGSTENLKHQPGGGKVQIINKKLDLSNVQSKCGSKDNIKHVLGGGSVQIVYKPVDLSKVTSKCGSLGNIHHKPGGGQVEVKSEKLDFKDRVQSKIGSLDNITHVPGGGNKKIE
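Heparin-induced (20 uM) aggregation of recombinant human K18 P301L tau, 15 uM unlabeled with 0.24 uM labeled, pH 7 acetate buffer, 6 hr at 37 C with compound. Fibrils quantified by 30 uM ThT fluorescence after 1 hr ambient incubation.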
Tau FP inhib: qHTS for Inhibitors of Tau Fibril Formation, Fluorescence Polarization; K18 P301L tau heparin fibrillization, Alexa594 FP, 6 h; 0.39% of 280,000 active; Potency, µM (doses to about 57.7 µM), for the others: top-dose activity, negative = inhibition, actives largely listed as inhibitors; AID 1468, 2008; Microtubule-associated protein tau (Homo sapiens), P10636; also: nearly all actives have a fitted effect of over 55% in size
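Heparin (20 uM) drove fibril formation of recombinant tau K18 P301L, 15 uM unlabeled with 0.24 uM Alexa 594 label, for 6 hr at 37 C in 100 mM sodium acetate pH 7. Fluorescence polarization (555/632 nm) read 1 hr after 30 uM ThT.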
* = called active by the depositor; ? = inconclusive; . = no result given; [ ] = another dose, or the depositor's remark. Calls follow the shape of the dose curve; as a rule, active = well fitted curve in the direction sought with a large enough effect; inconclusive = small, poorly fitted or top-dose-only effect, or another doubt; inactive = no such curve, though single readings can be large; an effect the other way counts as inactive or inconclusive. % is scaled to controls: 0 for no effect and ±100 for the full control effect; potency is read from the fitted curve at half-maximal effect.

SMILES	Tau fluor counter	Luc counter	NPSR antagonist	Tau ThT inhib	Tau FP inhib
O=[N+]([O-])c1ccc(Cl)c(-c2ccc(/C=N/c3c(-c4ccco4)nc4ccccn34)o2)c1	-9%	-2%	-17%[46.1 µM]	?	2%
Cc1ccc(O)c(N=Cc2ccc(C)s2)c1	?	0%	9%	22µM*	?
C[C@@](N)(Cc1ccc(O)c(O)c1)C(=O)O	?	-5%	.	4.5µM*	?
COc1ccc(NC(=O)C(=O)NCC(c2cccnc2)N2CCc3ccccc3C2)cc1 (stereo not drawn)	?	.	.	14µM*	?
CCOC(=O)c1cc2c(=O)n3ccccc3nc2n(CC2CCCO2)c1=NC(=O)c1ccccc1C (stereo not drawn)	-11%	.	.	-11%	2%
O=C(NN=C1C2CC3CC(C2)CC1C3)c1ccncc1	5%	-5%	1%[46.1 µM]	-4%	-3%
CC(C)CCNC(=O)Nc1ccc2c(c1)N(C)C(=O)CS2	-15%	3%	-4%[46.1 µM]	-8%	10%
OCCN(CCO)c1ncnc2nc[nH]c12	.	-7%[7.66 µM]	.	.	.
COc1cc(/C=N/Nc2cccc3cccnc23)cc(OC)c1O	?	-3%	-7%	?	7%
COc1ccc(N=Cc2sc(O)c3ccccc23)cc1	7.1µM*[quencher]	-8%	13µM*	?	?
Cc1cccc(NC(=O)CSc2nnc(-c3ccco3)c(-c3ccco3)n2)c1	?	-1%	22%	14µM*	?
CCc1ccccc1Nc1cc(C(=O)NCCCN(C)C2CCCCC2)c2ccccc2n1	?	.	.	-16%	7%
Cc1cccc(-c2cc3c(nn2)-c2ccccc2C3=O)c1	?	?	-11%[46.1 µM]	?	2%
COc1ccc(NC(=O)CN(C)S(=O)(=O)c2ccc3[nH]c4c(c3c2)CCCC4)cc1Cl	14µM*[quencher]	.	.	-9%	5%
O=C(Cn1ccc2cc(S(=O)(=O)N3CCCCCC3)ccc21)NCCc1ccc(Cl)cc1	-27%	.	.	-5%	-8%
O=C/C=C/c1coc2ccc3ccccc3c2c1=O	?	.	2%	14µM*	-9%
O=C(NCCc1ccc(Cl)cc1)C1COc2ccccc2C1 (stereo not drawn)	-3%	.	.	-10%	-5%
O=C(/C(=C/O)N=Nc1ccccc1)c1cccs1	-14%	-3%	10µM*	28µM*	5%
COc1ccc2c(c1O)C(=O)c1ccccc1C2=O	-5%	.	-21%	?	10%
CN(C(=O)CSc1nncn2c1cc1occc12)c1ccccc1	-6%	.	.	-16%	-5%
CC1=C/C(=C\c2ccc3c(c2)OCO3)C(=O)S1	-15%	-4%	-13%[46.1 µM]	6.3µM*	-13%
O=C(Nc1nnc(S(=O)(=O)Nc2ccccc2)s1)c1ccccc1Cl	-20%	.	.	?	-2%
O=C1C=C(N(CCO)Cc2ccccc2)c2ccccc2C1=O	-27%	-7%	?	13µM*	?
O=C(Nc1ccc(-c2csc(Nc3cccc(C(F)(F)F)c3)n2)cc1)c1ccccc1	10µM*[quencher]	.	-40%	?	0%
Fc1cnc(N/N=C/c2ccc(-c3ccc(Br)cc3)o2)nc1N1CCOCC1	13µM*[quencher]	.	?	10µM*	-5%
SMILES	Tau fluor counter	Luc counter	NPSR antagonist	Tau ThT inhib	Tau FP inhib
COc1ccc2[nH]c(C)c(CCNC(=S)Nc3cc(C)cc(C)c3)c2c1	?	-4%	-28%	-4%	7%
CCCc1ccc(Oc2cn[nH]c2-c2ccc(O)c(C)c2O)cc1	14µM*[quencher]	-2%	10µM*	25µM*	-6%
CCOC(=O)c1sc(=NC(=O)c2cccs2)n(C)c1C	3%	-12%	3.2µM*	-1%	-3%
CCN1CCN(Cc2ccc(NC(=O)c3cc(NC(=O)c4cc(-c5ccc(OC)cc5)n[nH]4)cc(OC)c3)cc2C(F)(F)F)CC1	?	.	?	?	28µM*
Oc1ccc2ccccc2c1/C=N/c1nccs1	-8%	0%	6%[46.1 µM]	?	-14%
COc1cc(/C=C2\SC(=O)N(CC(=O)Nc3cccc(C)c3)C2=O)cc([N+](=O)[O-])c1O	?	-4%	-51%	13µM*	-2%
COCCOC(=O)c1c(NC(=O)CN2c3ccccc3CC2C)sc(C(N)=O)c1C (stereo not drawn)	-11%	-1%	-35%	-9%	?
Cc1cccc(-n2c3nc(=O)n(C)c(=O)c-3cc3c(C)nn(-c4ccccc4)c32)c1C	-8%	.	.	-9%	-3%
CCCC(=O)Nc1ccc(-c2csc(N/N=C\c3ccncc3)n2)cc1	16µM*[quencher]	.	-28%	.	?
O=C(O)CCN1C(=O)/C(=C\c2ccc(-c3nc4ccccc4s3)o2)SC1=S	-28%	17%	13µM*	2µM*	-16%
O=C(NC1CCCC1)c1ccc2nc(-c3ccco3)c(-c3ccco3)nc2c1	-2%	.	-11%[46.1 µM]	-2%	2%
Cc1cccc(NC(=O)Cn2c(O)c(N=NC(=O)c3ccccc3O)c3ccccc32)c1	?	-7%	-27%	16µM*	0%
COc1ccc(C2(Nc3cccc(C(=O)O)c3C)C(=O)c3ccccc3C2=O)cc1	1%	.	.	2%	-1%
Nc1scc2c(C(=O)N/N=C/c3ccc(Cl)cc3)nn(-c3ccccc3)c(=O)c12	?	4%	-22%[46.1 µM]	11µM*	?
Cc1ccc(/C=c2\sc3nc(-c4ccccc4Br)nn3c2=O)o1	-28%	0%	?	28µM*	?
Cc1nc(Nc2ccc(F)cc2)nc(Nc2ccc(F)cc2)c1[N+](=O)[O-]	-19%	.	10%	-5%	-6%
COc1ccccc1NC(=O)c1ncn(-c2ccccc2)n1	-14%	.	.	?	-8%
COc1ccc(Cl)cc1-n1c(C)ccc1C	-1%	2%	11%	-14%	1%
CCCCn1c(SCC(=O)N(C)C2CCS(=O)(=O)C2)nc2cc(S(N)(=O)=O)ccc21 (stereo not drawn)	-13%	.	11%	-11%	-2%
Cc1cc(C)cc(Nc2cc(C(=O)NCCCN(C)C3CCCCC3)c3ccccc3n2)c1	3.2µM*[quencher]	.	.	?	4%
COc1ccc(/C(C)=N/Nc2cccc(C(=O)O)c2)cc1OC	-1%	-3%	11%	?	-1%
